# ChEMBL document CHEMBL3988442, “University of Dundee, Small-Polar-MMV Screening Library” (2021)
# Screen size: about 38,000 compounds; about 1,200 (3.2%) showed an effect of 50% or more. The median lay at about -58%. Many of the other results were omitted from the sample, so strong results are more common in it than they were.
# System: Plasmodium falciparum
# Test: Calibr Malaria Delayed Death Assay SOP
# Format: functional, organism-based
# Set-up: scale not given: in the data most compounds retested in dose-response had high values
# Conditions: concentration 4.99e-06 (unit not given; other assays of the set use mol/L)
row,SMILES,Percent Effect [%]
1,COCC1c2c(cnn2CC2CC2)CCN1Cc1cc(C)on1.O=C(O)C(F)(F)F.O=C(O)C(F)(F)F (stereo not given),-52.73
2,CNc1cc(C)nc(-c2cc(NCCO)nc3[nH]ccc23)n1,-113.9
3,CC(C)c1ccc(S(=O)(=O)Cc2nc(N)nc(N(C)C)n2)cc1,-42.62
4,COCCN1CCC(NCc2cccc(C)c2)C1 (stereo not given),-16.89
5,Cc1nc(C2CCCN2C(=O)CCOCc2ccccc2)no1 (stereo not given),-117.2
6,CC(C)Nc1nc(N2CCCC2)nc2c1CCN(S(C)(=O)=O)CC2.O=C(O)C(F)(F)F.O=C(O)C(F)(F)F,51.48
7,Cc1nc(C2CCCNC2)cc(N(Cc2nccn2C)C2CC2)n1 (stereo not given),7.981
8,Cc1nc(C)n(CC2CCCN(Cc3ncc(C(C)(C)C)o3)C2)n1 (stereo not given),-87.32
9,CN(Cc1cc2cc(F)ccc2[nH]1)C(=O)C1CC(=O)N(C2CC2)C1 (stereo not given),-1.915
10,CCCNC(=O)NC(=O)CNC(C)(C)c1ccc2c(c1)OCO2,-45.43
11,COc1ccc2c(c1)C(NCCc1ccccn1)CCCO2 (stereo not given),57.17
12,N#Cc1ccccc1CN1CCCC(c2nccn2CC2CC2)C1 (stereo not given),10.64
13,CC(=O)Nc1nc2c(s1)C1(CCCC1)Nc1ccccc1S2,-91.88
14,CN(C)C(=O)N1CCN(CCn2nc3ccccn3c2=O)CC1,-59.88
15,O=C1NCCN1C1CCN(c2ccnc(-c3ccccc3)n2)CC1,-68.77
16,CC(C)N1CCC2(CC1)CC(=O)N(Cc1cc(F)cc(F)c1)C2,31.53
17,Cc1cccc(CN2C(=O)C[C@H]3[C@@H]2CCN3Cc2ccccn2)n1.O=C(O)C(F)(F)F.O=C(O)C(F)(F)F.O=C(O)C(F)(F)F,-25.52
18,COc1c(CNC2CCc3ccccc32)c(C)nn1C (stereo not given),30.71
19,CN(C)CCCn1ccnc1C1CCCN(c2ncc(Cl)cc2F)C1 (stereo not given),83.94
20,CCOc1nn(CC)cc1-c1nnc(SCc2cccnc2)n1C,-73.46
21,Cc1noc2ncc(S(=O)(=O)N3CCCC(C)(C)CC3)cc12,-55
22,Cc1sc2nc(CCN)nc(N3CCS(=O)(=O)CC3)c2c1C,-119.4
23,O=C(O)C(F)(F)F.O=C(O)C(F)(F)F.c1cncc(OC[C@]23COC[C@H]2CN(Cc2nccs2)C3)c1,-94
24,CCC(CO)NC(=O)NCc1cc(C#N)ccc1F (stereo not given),-31.58
25,Cc1ccc(-c2cn[nH]c2C2CCCN(c3cc(N)ncn3)C2)cc1 (stereo not given),-38.82

row,SMILES,Percent Effect [%]
1,Cc1ccc(C(=O)N2CCC3(CCCC3)CC2)c(=O)[nH]1,-40.97
2,NC(c1ccccc1)c1ccc(OC(F)F)cc1 (stereo not given),9.975
3,COCCN1C[C@@H]2CN(C(=O)[C@H]3CCCO3)C[C@@H]2C1=O,-140.9
4,Cc1cnc(N2C[C@@H]3CN(Cc4ccco4)CCC[C@]3(C(=O)O)C2)nc1.O=C(O)C(F)(F)F,-71.37
5,CCN1CCC(CNCc2cc(C)ccc2OC)C1 (stereo not given),82.22
6,Cc1n[nH]c(C)c1CNC(=O)N1CCCC(Cc2nccn2C)C1 (stereo not given),-135.2
7,CO[C@H]1CCN(c2ncccn2)[C@H]1Cc1ccccc1,-101.2
8,Cn1cc(CN2CCC3(CCCCN3S(C)(=O)=O)CC2)cn1,-156.9
9,O=C(Cc1cccc(Cl)c1)N[C@@H]1CCNC[C@H]1O,-79.06
10,Cc1csc(C2CCCCN2C(=O)COCc2nc(C)no2)n1 (stereo not given),-74.6
11,Cc1cc(C[C@@H]2CCC[C@H]2NCc2cccc(F)c2F)on1.O=C(O)CC(O)(CC(=O)O)C(=O)O,-66.07
12,Cc1[nH]c(=O)[nH]c(=O)c1CN1CCCC(CCc2ccc(F)c(F)c2)C1 (stereo not given),-43.91
13,CCOCc1nc(N2CCCC2)sc1C(=O)NCc1ccco1,-71.71
14,CN1CCN([C@H]2COC[C@@H]3CN(Cc4cccnc4)C[C@@H]32)CC1,-16.78
15,CN(Cc1ccccc1)CC1CC2(CO1)CN(Cc1cnn(C)c1)C2 (stereo not given),50.64
16,CC(C)(C)c1nc(CN2CCOC(Cn3cncn3)C2)cs1 (stereo not given),-89.29
17,Cc1c(CN2CC[C@@H](N3CCC(O)CC3)[C@H](O)C2)[nH]c2ccc(Cl)cc12,53.46
18,Cn1ncc2c(=O)[nH]c(CN3CCCC3c3cccs3)nc21 (stereo not given),-14.29
19,Cc1cccc(NC(=O)CN(C)C(=O)c2scnc2C)n1,-36.36
20,COc1ccc2c(c1)NC(=O)C2OC(=O)Cc1ccccc1C (stereo not given),10.16
21,COc1nn(C)c2c1CCCN(C(=O)c1ccc3ccccc3n1)C2.O=C(O)C(F)(F)F,-93.98
22,Cc1cccc(NC(=O)C2CSc3ncc(C)c(=O)n3C2)n1 (stereo not given),-106.9
23,CCn1ccnc1CNCc1ccc(C)cc1OC(C)(C)C,21.04
24,CC1CC(=O)c2cc(C(=O)N3CCc4ccccc43)c(=O)[nH]c2C1 (stereo not given),-103.7
25,Cc1nc(C)n(C2CCCN(C(=O)c3cn4cccnc4n3)C2)n1 (stereo not given),-31.26

row,SMILES,Percent Effect [%]
1,CCOCC1CN(C(=O)c2cccn2C)Cc2cnn(CC3CC3)c21.O=C(O)C(F)(F)F (stereo not given),56.84
2,COC(=O)CCNC(=O)c1cc(-c2ccc(OC)cc2)nn1C,-127.7
3,Fc1cccnc1N1CCC(NCc2cccc3cn[nH]c23)C1 (stereo not given),-62.75
4,CC1c2ncc(CN3CCN(C)CC3)n2CCN1Cc1cnn(C)c1.O=C(O)C(F)(F)F.O=C(O)C(F)(F)F.O=C(O)C(F)(F)F (stereo not given),-76
5,CCN(CC1CN(Cc2ncc[nH]2)CCO1)c1cccnn1 (stereo not given),-7.517
6,Cc1ccccc1CS(=O)(=O)NCCCN1CCCC1,22.31
7,Cc1cc2nc(CN(C)c3ccc(Cl)cc3)cc(=O)n2o1,-90.64
8,Cc1cc2n(n1)CC(CNC1CCN(c3ccccn3)CC1)CN2 (stereo not given),-51.76
9,Cc1ccc(CNCC2Cn3nncc3CO2)s1 (stereo not given),-76.38
10,Clc1cccc(N2CCC(NCc3cc[nH]n3)C2)c1 (stereo not given),-43.41
11,CCc1ccc(C(=O)N2CCN(CC(O)CC)CC2)o1 (stereo not given),-8.781
12,Cc1nc(CN2CCCN(Cc3nc4ccccc4o3)CC2)no1,-14.25
13,CCC(O)Cn1cc(C2=CCN(Cc3ccc(OC)cc3)CC2)cn1 (stereo not given),67.35
14,CN(C)C(=O)C1CCCN1CCCNC(=O)Cc1ccccc1F (stereo not given),-2.997
15,CNCC[C@H]1CC(C)(C)Oc2ccc(OC)cc21,72.51
16,CC1(C)COCCN1C(=O)c1ccc(Cn2cncn2)cc1,-28.18
17,Cc1noc(C)c1C(C)NC(=O)N1CCN(c2cccs2)CC1 (stereo not given),-38.18
18,Cc1cc(C)cc(NC(=O)CC2CN(Cc3ccccc3)CCO2)c1 (stereo not given),-128.2
19,CCn1ccnc1CN(C)C1CCCN(CCc2ccccc2)C1 (stereo not given),76.22
20,COc1ccc(C(O)CN2CC(n3cc(C)cn3)C2)cc1 (stereo not given),19.27
21,CS(=O)(=O)NC1CCN(C(=O)NCc2cccnc2)CC1,-62.74
22,NCC1Cc2cc(-c3nccc(N4CCC(O)CC4)n3)cc(F)c2O1 (stereo not given),83
23,CN(C)c1ncccc1NC(=O)C1CN(Cc2ccccc2)CCO1 (stereo not given),-7.192
24,CN(C)CC(=O)N1CCC2(CCc3cc(-c4cccnc4)ccc32)CC1.O=C(O)C(F)(F)F.O=C(O)C(F)(F)F,79.5
25,Cc1nc(C(=O)N2CCN(S(C)(=O)=O)CC2)c(-c2ccccc2)s1,-18.55
